According to PubChem BioAssay (NCATS):
Records with an inconclusive call do not appear. Where a call stands in place of a potency, no number is given. Values without a mark were called inactive. Active and inactive are the calls of the source. Unless noted, calls follow the shape of the dose curve; as a rule, active = well fitted curve in the direction sought with a large enough effect; inconclusive = small, poorly fitted or top-dose-only effect, or another doubt; inactive = no such curve, though single readings can be large; an effect the other way counts as inactive or inconclusive.

Assays:
[1] = target: ATP-dependent 6-phosphofructokinase (Trypanosoma brucei brucei) (UniProt O15648); experiment: qHTS Assay to Find Inhibitors of T. brucei phosphofructokinase: hit validation (AID 492961); settings: T. brucei PFK, ADP-Glo luminescence; series mostly up to 51.4 µM
How it was run: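 Luminescence from ADP-Glo reports ADP generated as T. brucei PFK (1.25 nM) phosphorylates 0.5 mM fructose-6-phosphate using 0.1 mM ATP. Reactions ran 45 min at room temperature, pH 8.0.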

[2] = target: Thyroid hormone receptor beta (Homo sapiens) (UniProt P10828); experiment: qHTS assay for small molecule agonists of thyroid hormone receptor beta signaling (AID 588545; calls by dose curve); settings: TR-UAS-bla GripTite HEK 293, beta-lactamase ratio, agonist mode, 18 h; series mostly up to 76.7 µM
How it was run: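 Compounds were tested as agonists in TR-UAS-bla-GripTite HEK 293 cells. After 18 hrs at 37 C, CCF4 substrate was added and fluorescence read after 2 hrs at room temperature.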

3D7 = experiment: qHTS profiling for inhibitors of Plasmodium falciparum proliferation (AID 504749); also: nearly all actives have a fitted effect of over 60% in size; also: potency is read from the fitted curve at half-maximal effect; settings: P. falciparum in erythrocytes, SYBR Green DNA, 72 h; series mostly up to 28.7 µM
How it was run: (§1)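 Each compound contacts P. falciparum-infected red blood cells for 72 h at 37 C; lysis buffer (Tris, EDTA, saponin, Triton X, SYBR Green I) is added and fluorescence measured next morning; values normalized to controls.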

ATS189 = experiment: as above; settings: P. falciparum in erythrocytes, SYBR Green DNA, 72 h; series mostly up to 28.7 µM
How it was run: as §1

CP185 = experiment: as above; settings: P. falciparum in erythrocytes, SYBR Green DNA, 72 h; series mostly up to 28.7 µM
How it was run: as §1

CP191 = experiment: as above; settings: P. falciparum in erythrocytes, SYBR Green DNA, 72 h; series mostly up to 28.7 µM
How it was run: as §1

CP211 = experiment: as above; settings: P. falciparum in erythrocytes, SYBR Green DNA, 72 h; series mostly up to 28.7 µM
How it was run: as §1

CP250 = experiment: as above; settings: P. falciparum in erythrocytes, SYBR Green DNA, 72 h; series mostly up to 28.7 µM
How it was run: as §1

CP252 = experiment: as above; settings: P. falciparum in erythrocytes, SYBR Green DNA, 72 h; series mostly up to 28.7 µM
How it was run: as §1

CP286 = experiment: as above; settings: P. falciparum in erythrocytes, SYBR Green DNA, 72 h; series mostly up to 28.7 µM
How it was run: as §1

CP291 = experiment: as above; settings: P. falciparum in erythrocytes, SYBR Green DNA, 72 h; series mostly up to 28.7 µM
How it was run: as §1

CP305 = experiment: as above; settings: P. falciparum in erythrocytes, SYBR Green DNA, 72 h; series mostly up to 28.7 µM
How it was run: as §1

CP315 = experiment: as above; settings: P. falciparum in erythrocytes, SYBR Green DNA, 72 h; series mostly up to 28.7 µM
How it was run: as §1

CP329 = experiment: as above; settings: P. falciparum in erythrocytes, SYBR Green DNA, 72 h; series mostly up to 28.7 µM
How it was run: as §1

Dd2 = experiment: as above; settings: P. falciparum in erythrocytes, SYBR Green DNA, 72 h; series mostly up to 28.7 µM
How it was run: as §1

TAB113 = experiment: as above; settings: P. falciparum in erythrocytes, SYBR Green DNA, 72 h; series mostly up to 28.7 µM
How it was run: as §1

[3] = S16 Schwann cell PMP22 intronic element firefly luciferase assay (AID 624032); settings: S16 rat Schwann cells, PMP22 element FLuc, 24 h; series mostly up to 57.5 µM; also: nearly all actives have a fitted effect of over 30% in size; also: potency is read from the fitted curve at half-maximal effect
How it was run: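 Rat S16 Schwann cells stably carrying firefly luciferase driven by a PMP22 intronic element, in 10% FBS, treated 24 h at 37 C. ONE-Glo luminescence normalized to PTC124 control and DMSO (0%); curves classed by r2, magnitude and activity.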

ATP-dependent 6-phosphofructokinase (Trypanosoma brucei brucei), sequence (O15648 whole entry, looked up): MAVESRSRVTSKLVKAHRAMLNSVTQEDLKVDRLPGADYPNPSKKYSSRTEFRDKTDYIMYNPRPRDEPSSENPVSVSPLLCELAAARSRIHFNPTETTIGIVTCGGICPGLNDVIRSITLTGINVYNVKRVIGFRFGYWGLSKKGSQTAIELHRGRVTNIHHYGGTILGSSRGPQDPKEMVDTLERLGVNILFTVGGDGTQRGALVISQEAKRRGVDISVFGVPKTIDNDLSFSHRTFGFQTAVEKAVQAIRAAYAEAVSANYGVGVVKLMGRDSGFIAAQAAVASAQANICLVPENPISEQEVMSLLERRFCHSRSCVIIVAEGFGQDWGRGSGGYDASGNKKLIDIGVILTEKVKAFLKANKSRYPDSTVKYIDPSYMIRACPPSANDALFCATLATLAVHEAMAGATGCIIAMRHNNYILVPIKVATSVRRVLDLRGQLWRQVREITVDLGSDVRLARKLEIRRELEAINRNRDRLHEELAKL
Thyroid hormone receptor beta (Homo sapiens), sequence (P10828 whole entry, looked up): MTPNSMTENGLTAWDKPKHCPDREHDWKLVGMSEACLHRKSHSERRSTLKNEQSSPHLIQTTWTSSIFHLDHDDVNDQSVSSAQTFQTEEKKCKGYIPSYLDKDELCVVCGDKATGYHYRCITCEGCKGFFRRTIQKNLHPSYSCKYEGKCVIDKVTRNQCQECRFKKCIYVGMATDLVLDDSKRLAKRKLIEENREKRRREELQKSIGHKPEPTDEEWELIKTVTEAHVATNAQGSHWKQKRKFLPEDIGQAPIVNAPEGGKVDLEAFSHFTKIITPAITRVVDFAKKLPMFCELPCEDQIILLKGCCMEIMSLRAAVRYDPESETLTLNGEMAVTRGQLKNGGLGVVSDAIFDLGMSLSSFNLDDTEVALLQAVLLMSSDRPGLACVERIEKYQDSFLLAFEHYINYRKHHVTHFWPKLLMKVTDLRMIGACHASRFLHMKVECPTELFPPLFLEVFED

| Structure (SMILES) | outcome [1] | Potency [2] | Potency (3D7) | Potency (ATS189) | Potency (CP185) | Potency (CP191) | Potency (CP211) | Potency (CP250) | Potency (CP252) | Potency (CP286) | Potency (CP291) | Potency (CP305) | Potency (CP315) | Potency (CP329) | Potency (Dd2) | Potency (TAB113) | Potency [3] |
| --- | --- | --- | --- | --- | --- | --- | --- | --- | --- | --- | --- | --- | --- | --- | --- | --- | --- |
| C#CCN1CC(=O)N(COC(=O)[C@@H]2[C@@H](C=C(C)C)C2(C)C)C1=O | inactive | inactive | inactive | inactive | inactive | inactive | inactive | inactive | inactive | inactive | inactive | inactive | inactive | inactive | inactive | inactive | – |
| CC(Cc1ccccc1)N(C)C (stereo unspecified) | inactive | – | inactive | inactive | inactive | inactive | inactive | inactive | inactive | inactive | inactive | inactive | inactive | inactive | inactive | inactive | inactive |
| COC(C(=O)C(O)C(C)O)C1Cc2cc3cc(OC4CC(OC5CC(O)C(OC)C(C)O5)C(OC(C)=O)C(C)O4)c(C)c(O)c3c(O)c2C(=O)C1OC1CC(OC2CC(OC3CC(C)(O)C(OC(C)=O)C(C)O3)C(O)C(C)O2)C(O)C(C)O1 (stereo unspecified) | inactive | – | 631 nM (active) | 1410 nM (active) | 1260 nM (active) | 1780 nM (active) | – | 2000 nM (active) | 2000 nM (active) | 100 nM (active) | 2130 nM (active) | 2390 nM (active) | – | 3380 nM (active) | 178 nM (active) | 708 nM (active) | inactive |
| C[C@]12CC[C@H]3[C@@H](CC[C@@]45O[C@@H]4C(=O)C(C#N)C[C@]35C)[C@@H]1CC[C@@H]2O (stereo partly specified) | inactive | – | inactive | – | – | – | inactive | – | – | inactive | inactive | inactive | inactive | inactive | inactive | – | inactive |
| C[C@@H](N)[C@@H](O)c1ccc(O)c(O)c1 | – | – | inactive | inactive | inactive | inactive | inactive | inactive | inactive | inactive | inactive | inactive | inactive | inactive | inactive | inactive | – |
| CC12CCC3C4CCC(=O)C(O)=C4CCC3C1CCC2OC(=O)CCC1CCCC1 (stereo unspecified) | inactive | – | inactive | inactive | inactive | inactive | inactive | inactive | inactive | inactive | inactive | inactive | inactive | inactive | – | inactive | inactive |
| C=CC[C@]1(O)CCC2C3CCC4=CCCCC4C3CCC21C (stereo partly specified) | inactive | – | inactive | inactive | inactive | inactive | inactive | inactive | inactive | inactive | inactive | inactive | inactive | inactive | – | inactive | 22800 nM (active) |
| C#C[C@]1(O)CC[C@H]2[C@@H]3CCC4=CC(=O)CCC4(C)[C@H]3CCC21C (stereo partly specified) | inactive | – | inactive | inactive | inactive | inactive | inactive | inactive | inactive | inactive | inactive | inactive | inactive | inactive | inactive | inactive | inactive |
